High-throughput results: PubChem BioAssay, several laboratories
Most compounds without a hit are left out; they make up all but 4.5% or so of the library.
dFosB activator – activators of delta FosB homodimer, primary screen, biochemical, fluorescence polarization, TAMRA-CDK5 oligo, single point; AID 493131, 2011; 340,000 tested, 0.99% active; Protein FosB (Mus musculus), P13346; activation, % at 25 µM; purified delta FosB; percent of positive-control signal above neutral wells;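 active = mean activation above about 17%, with every replicate also reaching it, limit read from the data, passing the limit was not always enough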
EBNA-1 inh – EBNA-1 DNA-binding inhibitors, primary screen, biochemical, fluorescence polarization; inhibition, % at 14.8 µM; 300,000 tested, 0.34% active; AID 1950, 2009; in the data active = inhibition above about 28%
TPT1 inhibitor – Candida albicans TPT1 enzyme inhibitors, primary screen, biochemical, fluorescence polarization | tRNA 2'-phosphotransferase TPT1 (Candida albicans SC5314) | recombinant caTPT1, FP RNA substrate dephosphorylation | inhibition, % at 5 µM | 300,000 tested, 0.81% active;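 active = inhibition above the mean of all tested compounds plus 3 SD, set per screening campaign, cut at about 24% in these data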
Rpn11 inh – Rpn11 (PSMD14) deubiquitinase inhibitors, primary screen, biochemical, fluorescence polarization, uHTS; 26S proteasome non-ATPase regulatory subunit 14 (Homo sapiens), O00487; human 26S proteasome, Ub4-pepOG fluorescence polarization; 20S core pre-blocked with epoxomicin; inhibition, % at 20 µM; 360,000 tested, 0.59% active; AID 588493, 2011;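 active = inhibition at 20 µM, scaled to each plate's controls, above about 33%, limit read from the data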
ZTA counter – ZTA (EBV) inhibition in EBNA-1 counter-screen. inhibition, % at 11 µM. ZTA-DNA binding, fluorescence polarization. 320,000 tested, 0.15% active. AID 2234. P03206; in the data active = inhibition above about 33%
Target sequence (P03206 whole entry, looked up): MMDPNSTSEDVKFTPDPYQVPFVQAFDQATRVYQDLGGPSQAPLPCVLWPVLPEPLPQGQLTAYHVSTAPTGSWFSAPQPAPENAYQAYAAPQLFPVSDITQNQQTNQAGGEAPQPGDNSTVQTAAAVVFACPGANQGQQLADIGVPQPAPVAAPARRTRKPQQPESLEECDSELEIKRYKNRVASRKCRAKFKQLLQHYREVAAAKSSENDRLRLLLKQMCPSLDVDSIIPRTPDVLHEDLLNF
GRIN3A LBD mod – binders of NR3A ligand-binding domain, primary screen, biophysical, differential scanning fluorimetry, uHTS | Tm shift relative to glycine control, % at 25 µM | 340,000 tested, 2.5% active | Glutamate receptor ionotropic, NMDA 3A (GRIN3A) ligand-binding domain | NR3A LBD differential scanning fluorimetry, Tm shift; 0% = protein alone, 100% = glycine-bound protein;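 active = melting temperature shift of at least 10% of the positive control shift, at one fixed dose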
Hits are given with their value; n = inactive; x = not tested or not shown; ! = a repeat was not active.

SMILES	dFosB activator	EBNA-1 inh	TPT1 inhibitor	Rpn11 inh	ZTA counter	GRIN3A LBD mod
COc1ccc(C(=O)Nc2nnc(CCS(=O)(=O)c3ccc(C)cc3)s2)cc1	n	n	n	n	n	n
Cc1ccc(-c2nc(NC(=O)c3ccc(S(=O)(=O)N(CCC#N)CCC#N)cc3)sc2-c2ccccc2)cc1	n	n	n	n	n	10.3
COc1ccc(/C=C2/SC(=S)N(Cc3ccccc3)C2=O)cc1O	n	x	x	n	x	20
COc1ccc(Nc2nc3ccccc3s2)cc1	n	n	n	n	n	29
Cc1ccc(C)c(C(=O)CSc2nc(C)cc(=O)[nH]2)c1	n	n	n	n	n	n
O=C(CSc1nc2ccccc2n1S(=O)(=O)c1ccccc1)N1CCCCC1	n	n	n	n	n	14
COc1ccc(Oc2c(-c3ccc(O)cc3O)n[nH]c2C)cc1	n	n	n	n	n	n
COc1cc(NCCCCCCN)c2ncccc2c1OC	18.0	x	x	n	x	n
Cc1c(/C=N/NC(=O)c2ccc(O)cc2)c2ccccn2c1C(=O)c1ccc(F)cc1	n	n	n	n	n	18
COc1cc2nc(SCc3ccc(Cl)cc3Cl)n(Cc3cccs3)c(=N)c2cc1OC	n	n	n	n	n	22.1
O=C(COc1ccc(Cl)cc1)Nc1nc(-c2cccs2)cs1	n	n	n	n	n	n
CCOC(=O)c1[nH]c2ccc(OC)cc2c1NC(=S)N1CCN(c2ccc(F)cc2)CC1	n	n	n	n	n	n
COc1cc([N+](=O)[O-])ccc1NC(=S)NCc1ccccn1	n	n	n	n	n	n
CCCCCCCCCCNC(=O)C(=O)Nc1ccccn1	n	n	n	n	n	12
O=C(N/N=C/c1ccccc1)c1ccc(NC(=O)c2ccc(F)cc2)cc1	n	n	n	n	n	33
COc1ccc(Nc2nc3ccccc3n3nnnc23)cc1	n	n	n	n	n	n
O=C(O)c1cnc2[nH]c3ccccc3n2c1=O	n	n	n	n	n	n
COc1ccc(-c2noc(CCC(=O)NCCN3CCN(c4ccccc4F)CC3)n2)cc1	n	n	n	n	n	n
CCC(C)C1/C=C\CC(NC(=O)OCC2c3ccccc3-c3ccccc32)CC(=O)N1Cc1ccccc1 (stereo unspecified)	n	x	x	n	x	n
Cc1cc(C(=O)N/N=C2\CCCC(=O)C2)c(C)o1	n	x	x	n	x	n
COc1ccc([N+](=O)[O-])cc1NC(=O)CC1SC(=Nc2cccc(C)c2C)N(/N=C/c2cccc(OC)c2OC)C1=O (stereo unspecified)	n	n	n	n	n	21!
O=C(CCN1C(=O)/C(=C\c2ccccc2)SC1=S)NNC(=O)c1ccccc1O	20	n	n	n	n	12
COc1ccccc1CCC(=O)Nc1ccc2c(c1)c(=O)n(C)n2-c1cccs1	x	x	x	n	x	x
Cc1ccc(NC(=O)NC(=O)COC(=O)c2ccc(O)cc2O)c(C)c1	x	x	x	n	x	x
O=C(COC(=O)c1cc(Br)ccc1O)NNC(=O)c1cccs1	29	x	x	n	n	n
SMILES	dFosB activator	EBNA-1 inh	TPT1 inhibitor	Rpn11 inh	ZTA counter	GRIN3A LBD mod
NC(=O)CSc1nc2scc(-c3ccc(Cl)cc3)c2c(=O)n1Cc1ccccc1	n	n	n	n	n	13
N#C/C(=N\Nc1cccc(C(F)(F)F)c1)C(=O)c1ccsc1	n	n	n	n	n	16
COc1cccc2cc(-c3nnc(SCC(=O)Nc4cc(C(F)(F)F)ccc4Cl)n3N)oc12	n	n	n	n	n	11
O=C(Nc1nnc(Cc2ccccc2)s1)C1CCN(C(=O)c2ccco2)CC1	n	n	n	n	n	n
CCN(CC)S(=O)(=O)c1ccc2oc(C(=O)N3CCOCC3)c(C)c2c1	n	n	n	n	n	n
Cc1ccc(C(=O)N/N=C\c2ccc(-c3ccc(Cl)c(Cl)c3)o2)cn1	n	n	n	n	n	12
